Measured values taken from PubChem BioAssay (Tox21).
Results filed as inconclusive are left out. Where a structure was tested more than once in an assay, its records may differ in their call. Active and inactive are the calls of the source. Unless noted, calls come from the whole dose curve.

Experiments:
[1] = Nuclear factor erythroid 2-related factor 2/antioxidant responsive element (Nrf2/ARE) small molecule agonists: qHTS cell viability counter screen in human keratinocytes (AID 1919968; active = well fitted curve in the direction sought with a large enough effect in the repeat runs; an effect the other way counts as inactive or inconclusive; note: nearly all actives have a fitted effect of over 55% in size; note: potency is the fitted concentration of half-maximal effect)
Procedure, shortened: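 Cells of the KeratinoSens line were plated at 1,500 per well and left for 5 h before compound transfer from DMSO stocks. After a 23 h incubation (37 C, 5% CO2), CellTiter-Fluor was added. Signal was taken as fluorescence intensity 1 h later.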

[2] = Nuclear factor erythroid 2-related factor 2/antioxidant responsive element (Nrf2/ARE) small molecule agonists: luciferase reporter gene qHTS assay in human keratinocytes (AID 1919969); note: nearly all actives have a fitted effect of over 35% in size
[3] = target: Gonadotropin-releasing hormone receptor (Homo sapiens) (UniProt P30968); experiment: Human gonadotropin-releasing hormone receptor (GnRHR) small molecule agonists, calcium flux assay in GnRHR-HEK293 cells (AID 1920063); note: nearly all actives have a fitted effect of over 35% in size
Chain of Gonadotropin-releasing hormone receptor (Homo sapiens) (P30968 whole entry, looked up): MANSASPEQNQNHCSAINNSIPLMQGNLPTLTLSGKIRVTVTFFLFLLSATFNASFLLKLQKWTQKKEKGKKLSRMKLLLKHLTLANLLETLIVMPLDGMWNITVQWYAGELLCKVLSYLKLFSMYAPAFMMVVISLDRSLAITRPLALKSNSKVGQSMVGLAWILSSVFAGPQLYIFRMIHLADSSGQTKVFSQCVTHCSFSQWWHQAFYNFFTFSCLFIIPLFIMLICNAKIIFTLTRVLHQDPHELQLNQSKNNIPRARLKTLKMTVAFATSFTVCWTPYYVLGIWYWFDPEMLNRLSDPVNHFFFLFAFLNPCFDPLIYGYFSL
Procedure, shortened: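 Compounds dissolved in DMSO are pin-transferred onto dye-loaded GnRHR-HEK293 cells, which were seeded 18 h before at 37 C/5% CO2. Calcium signal is read as fluorescence intensity at 1 s intervals for 3 min.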

[4] = target: KiSS-1 receptor (Homo sapiens) (UniProt Q969F8); experiment: Human kisspeptin (KISS1R) small molecule agonists, calcium flux assay in KISS1R-HEK293 cells (AID 1920064; active = well fitted curve in the direction sought with a large enough effect in the repeat runs; an effect the other way counts as inactive or inconclusive)
Chain of KiSS-1 receptor (Homo sapiens) (Q969F8 whole entry, looked up): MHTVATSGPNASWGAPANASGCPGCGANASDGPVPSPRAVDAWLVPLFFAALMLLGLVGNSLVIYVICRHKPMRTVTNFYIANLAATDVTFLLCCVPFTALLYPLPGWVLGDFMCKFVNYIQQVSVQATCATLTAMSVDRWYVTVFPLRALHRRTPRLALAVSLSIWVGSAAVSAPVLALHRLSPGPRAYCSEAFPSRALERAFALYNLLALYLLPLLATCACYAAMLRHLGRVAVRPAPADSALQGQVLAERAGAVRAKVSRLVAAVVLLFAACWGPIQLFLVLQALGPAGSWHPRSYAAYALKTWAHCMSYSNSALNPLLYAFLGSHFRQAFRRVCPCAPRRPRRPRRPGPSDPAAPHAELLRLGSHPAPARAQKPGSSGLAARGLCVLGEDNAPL
Procedure, shortened: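 Cell line: HEK293, stable human KISS1R. Dye loading 1 h at 37 C after 18 h culture. Read: kinetic fluorescence, 480/540 nm, 3 min at 1 s intervals.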

[5] = G protein-coupled receptor (GPCR) small molecule agonists, calcium flux assay: HEK293 wild type cell line counter screen (AID 1920065)
Procedure, shortened: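 Tox21 10K compounds, 15 concentrations each in triplicate, pin-transferred in DMSO onto dye-loaded cells; kinetic read at 480/540 nm for 3 min, 1 s intervals.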

[6] = p53 small molecule agonists, cell-based qHTS assay with human liver microsomes (AID 1963577)
Procedure, shortened: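 Compounds act here after metabolic activation: human liver microsomes and NADPH, both at 0.5 mg/mL final, were co-added to p53RE-bla cells. Incubation ran 16 h at 37 C, followed by LiveBLAzer detection.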

[7] = p53 small molecule agonists, cell-based qHTS assay with rat liver microsomes (AID 1963578)
Procedure, shortened: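 Read-out is beta-lactamase reporter fluorescence (LiveBLAzer, 2 h, room temperature, dark) in p53RE-bla cells treated 16 h at 37 C with compound, rat liver microsomes and NADPH, both 0.5 mg/mL final.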

[8] = p53 small molecule agonists, cell-based qHTS assay with human liver microsomes: qHTS cell viability counter screen (AID 1963579); note: nearly all actives have a fitted effect of over 45% in size; note: potency is the fitted concentration of half-maximal effect
Procedure, shortened: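 Cells carrying the p53 response-element beta-lactamase reporter are treated for 16 h at 37 C with test compounds in the presence of human liver microsomes and NADPH (both 0.5 mg/mL final); ATP-based CellTiter-Glo luminescence then reports viability.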

[9] = p53 small molecule agonists, cell-based qHTS assay with rat liver microsomes: qHTS cell viability counter screen (AID 1963580); note: nearly all actives have a fitted effect of over 45% in size
Procedure, shortened: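 Luminescent ATP readout (CellTiter-Glo, 30 min at room temperature) reports viability of p53RE-bla HCT-116 cells after 16 h at 37 C with test compounds under metabolic activation by rat liver microsomes and NADPH at 0.5 mg/mL final each.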

[10] = p53 small molecule agonists, cell-based qHTS assay: qHTS cell viability counter screen (AID 1963581); note: nearly all actives have a fitted effect of over 45% in size
Procedure, shortened: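 ATP content measured by luminescence in HCT-116 p53RE-bla cells treated 16 h at 37 C, same wells as the reporter screen.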

[11] = p53 small molecule agonists, cell-based qHTS assay (AID 1963582; active = well fitted activation curve with a large enough effect in the signal ratio in the repeat runs, not every such curve was filed as active; the % refers to the signal ratio)
Procedure, shortened: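 16 h compound exposure (37 C) of p53 response element–bla cells, preceded by 5 h recovery at 37 C/5% CO2; read-out via LiveBLAzer B/G FRET substrate, 2 h RT, fluorescence intensity.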

[12] = target: 5-hydroxytryptamine receptor 2A (Homo sapiens) (UniProt P28223); experiment: 5-hydroxytryptamine receptor 2A (HTR2A) small molecule agonists, cell-based qHTS assay (AID 1963587); note: nearly all actives have a fitted effect of over 30% in size
Chain of 5-hydroxytryptamine receptor 2A (Homo sapiens) (P28223 whole entry, looked up): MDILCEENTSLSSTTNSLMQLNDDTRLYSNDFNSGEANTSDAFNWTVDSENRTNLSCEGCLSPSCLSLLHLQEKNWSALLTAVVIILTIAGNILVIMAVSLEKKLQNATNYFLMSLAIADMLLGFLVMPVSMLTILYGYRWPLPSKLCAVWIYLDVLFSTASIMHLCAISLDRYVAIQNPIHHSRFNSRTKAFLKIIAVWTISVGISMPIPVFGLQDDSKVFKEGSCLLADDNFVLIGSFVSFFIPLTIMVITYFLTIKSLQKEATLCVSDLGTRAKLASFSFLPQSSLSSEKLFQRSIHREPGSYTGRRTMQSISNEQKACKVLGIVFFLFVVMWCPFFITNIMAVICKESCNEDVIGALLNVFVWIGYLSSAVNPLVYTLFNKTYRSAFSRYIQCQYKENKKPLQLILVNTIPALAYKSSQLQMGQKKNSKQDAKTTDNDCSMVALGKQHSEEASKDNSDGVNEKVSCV
Procedure, shortened: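 HTR2A-CHO cells, plated 18 h at 37 C/5% CO2, dye-loaded 1 h at 37 C; compounds in DMSO added by pin tool (agonist mode). Intracellular calcium flux read as kinetic fluorescence on FDSS over 2 min at 1 s intervals.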

[13] = target: Muscarinic acetylcholine receptor M1 (Homo sapiens) (UniProt P11229); experiment: Cholinergic receptor muscarinic 1 (CHRM1) small molecule antagonists, cell-based qHTS assay (AID 1963588); note: nearly all actives have a fitted effect of over 40% in size
Chain of Muscarinic acetylcholine receptor M1 (Homo sapiens) (P11229 whole entry, looked up): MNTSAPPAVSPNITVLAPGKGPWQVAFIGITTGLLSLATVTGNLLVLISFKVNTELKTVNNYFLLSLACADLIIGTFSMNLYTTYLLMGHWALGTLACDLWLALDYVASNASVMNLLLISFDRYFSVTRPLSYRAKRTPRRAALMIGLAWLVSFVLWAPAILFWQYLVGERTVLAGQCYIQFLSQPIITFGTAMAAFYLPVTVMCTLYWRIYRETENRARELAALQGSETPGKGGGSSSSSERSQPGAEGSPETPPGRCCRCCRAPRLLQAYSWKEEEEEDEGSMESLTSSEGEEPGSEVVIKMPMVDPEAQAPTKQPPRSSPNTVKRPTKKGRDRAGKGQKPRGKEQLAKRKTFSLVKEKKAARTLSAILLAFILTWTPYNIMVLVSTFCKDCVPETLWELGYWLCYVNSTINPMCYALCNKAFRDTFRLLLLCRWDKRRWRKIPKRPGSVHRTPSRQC
Procedure, shortened: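 Compounds were tested at 15 concentrations in three independent runs. Dye-loaded CHRM1-CHO cells were exposed 5 min at room temperature before stimulation by acetylcholine added at 50nM. Intracellular calcium was read kinetically on FDSS for 3 min.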

[14] = cAMP Responsive Elements (CRE) small molecule agonists, cell-based qHTS assay (AID 1963590)
Procedure, shortened: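 HEK 293T cells stably bearing CRE-bla were plated at 2,000 cells per well and rested 18 h. Compounds, positive controls or DMSO were added for 3 h at 37 C. LiveBLAzer B/G substrate was then loaded for 2 h at room temperature.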

[15] = cAMP Responsive Elements (CRE) small molecule antagonists, cell-based qHTS assay (AID 1963591; active = well fitted inhibition curve with a large enough effect in the signal ratio in the repeat runs, not every such curve was filed as active; the % refers to the signal ratio)
Procedure, shortened: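 First, CRE-bla HEK293T cells settled 18 h at 37 C. Next, compound and 0.25 uM final NKH477 were applied for 3 h. Last, LiveBLAzer B/G substrate was loaded for 2 h at room temperature.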

[16] = target: Beta-2 adrenergic receptor (Homo sapiens) (UniProt P07550); experiment: Adrenergic beta2 receptor (ADRB2) small molecule antagonists, cell-based qHTS assay (AID 1963592); note: series mostly up to about 92 µM; nearly all actives have a fitted effect of over 50% in size
Chain of Beta-2 adrenergic receptor (Homo sapiens) (P07550 whole entry, looked up): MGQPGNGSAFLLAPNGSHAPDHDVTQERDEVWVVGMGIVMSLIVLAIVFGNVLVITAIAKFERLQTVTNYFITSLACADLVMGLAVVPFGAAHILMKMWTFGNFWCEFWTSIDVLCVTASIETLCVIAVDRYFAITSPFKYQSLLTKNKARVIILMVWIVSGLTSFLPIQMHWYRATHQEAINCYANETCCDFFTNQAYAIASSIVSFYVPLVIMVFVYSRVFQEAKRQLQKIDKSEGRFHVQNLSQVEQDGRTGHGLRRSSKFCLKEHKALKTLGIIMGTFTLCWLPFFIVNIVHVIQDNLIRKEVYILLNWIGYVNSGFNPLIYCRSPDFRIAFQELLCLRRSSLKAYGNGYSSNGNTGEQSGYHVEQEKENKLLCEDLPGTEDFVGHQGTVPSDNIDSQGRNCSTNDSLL
Procedure, shortened: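 Assay format: CHO-ADRB2 cells, 18-20hr seeding at 37C/5% CO2, then compound plus 1nM isoproterenol agonist mix for 0.5hr RT. Homogeneous time-resolved fluorescence cAMP detection after 1hr, expressed as 665/615 nm ratio.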

[17] = target: Beta-2 adrenergic receptor (Homo sapiens) (UniProt P07550); experiment: Adrenergic beta2 receptor (ADRB2) small molecule agonists, cell-based qHTS assay (AID 1963593);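 note: CHO cells stably overexpressing human ADRB2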
Procedure, shortened: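 CHO cells stably over-expressing ADRB2 were plated overnight at 37C, then dosed with compounds plus a stimulation mix containing 100uM IBMX and 25uM Ro-20-1724 for 0.5hr at room temperature. cAMP was measured by HTRF competition, 1hr.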

[18] = target: D(2) dopamine receptor (Homo sapiens) (UniProt P14416); experiment: Dopamine D2 receptor (DRD2) small molecule agonists, cell-based qHTS assay (AID 1963594); note: nearly all actives have a fitted effect of over 35% in size
Chain of D(2) dopamine receptor (Homo sapiens) (P14416 whole entry, looked up): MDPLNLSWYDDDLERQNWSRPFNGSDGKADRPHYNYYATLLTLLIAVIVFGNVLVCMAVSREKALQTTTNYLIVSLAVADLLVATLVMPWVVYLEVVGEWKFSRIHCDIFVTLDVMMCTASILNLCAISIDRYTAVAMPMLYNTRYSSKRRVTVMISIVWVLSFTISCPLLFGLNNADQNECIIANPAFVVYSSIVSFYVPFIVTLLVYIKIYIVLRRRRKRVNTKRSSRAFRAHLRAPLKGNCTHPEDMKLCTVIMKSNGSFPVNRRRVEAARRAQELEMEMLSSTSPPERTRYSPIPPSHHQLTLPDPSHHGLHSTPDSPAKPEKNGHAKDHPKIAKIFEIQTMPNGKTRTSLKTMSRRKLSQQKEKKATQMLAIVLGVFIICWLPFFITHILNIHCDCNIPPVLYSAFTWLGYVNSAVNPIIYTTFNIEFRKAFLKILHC
Procedure, shortened: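 HEK293 cells stably expressing DRD2 were cultured 24 h at 37 C, then given Ro20-1724 (0.1 mM final) and compounds for 10 min at room temperature. NKH477 (200nM) was then added for 30 min. cAMP was read by HTRF.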

[19] = target: D(2) dopamine receptor (Homo sapiens) (UniProt P14416); experiment: Dopamine D2 receptor (DRD2) small molecule antagonists, cell-based qHTS assay (AID 1963595; active = well fitted inhibition curve with a large enough effect in the signal ratio in the repeat runs, with a control signal flat; the % refers to the signal ratio)
Procedure, shortened: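 In this cell-based antagonist screen, compounds act for 10 min at room temperature before a 30 min challenge with 12 nM quinpirole and 200 nM NKH477. cAMP is quantified by HTRF competition in DRD2-HEK293 cells containing 0.1 mM Ro20-1724.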

[20] = target: Muscarinic acetylcholine receptor M1 (Homo sapiens) (UniProt P11229); experiment: Cholinergic receptor muscarinic 1 (CHRM1) small molecule agonists, cell-based qHTS assay (AID 1963589); note: nearly all actives have a fitted effect of over 35% in size
Procedure, shortened: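 Homogeneous fluorescence calcium flux, agonist mode. Human M1-expressing CHO cells; compound dosed at 15 concentrations, three independent runs; signal sampled every 1 sec.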

Measured: Potency

Oc1cc(O)c2c(c1)O[C@H](c1ccc(O)c(O)c1)[C@H](O)C2
not listed: [20]
inactive: all other assays above

CCCCCCCCC(=O)OCC
not listed: [12]
inactive: all other assays above

CC(C=O)c1ccccc1 (stereo not drawn)
not listed: [14]
inactive: all other assays above

CCCc1ccc(N)cc1
not listed: [12]
inactive: all other assays above

O=C(O)c1cccc(C(F)(F)F)c1
not listed: [11]
inactive: all other assays above

O=c1[nH]c(=O)n([C@H]2CCCO2)cc1F
not listed: [12] | [13] | [20]
inactive: all other assays above

Cc1ccc(C(=O)O)cc1
not listed: [11] | [17] | [20]
inactive: all other assays above

COC(=O)Cc1cccc2ccccc12
not listed: [11]
inactive: all other assays above

CCCCCC(=O)O[C@]1(C(C)=O)CC[C@H]2[C@@H]3CCC4=CC(=O)CC[C@]4(C)[C@H]3CC[C@@]21C
20.3 µM (active) and inactive: [8]
active: [1] 30.4 µM
not listed: [11] | [14] | [15]
inactive: all other assays above

CCOC(=O)c1c(C)n(C)c2ccc(O)cc12
not listed: [11]
inactive: all other assays above

FC(F)(F)c1ccccc1Cl
not listed: [11] | [20]
inactive: all other assays above

NC/C=C/C(=O)O
not listed: [11] | [20]
inactive: all other assays above

CC(C)(O)C#CC(C)(C)O
not listed: [11] | [17] | [19]
inactive: all other assays above

CCCCC1CCC(O)CC1 (stereo not drawn)
not listed: [11]
inactive: all other assays above

CCOC(OCC)OCC
not listed: [11]
inactive: all other assays above

O=C(O)[C@@H]1[C@H]2C[C@H]3c4[nH]c5ccccc5c4CCN3C[C@@H]2CC[C@@H]1O
not listed: [11] | [19]
inactive: all other assays above
